Experimental data as given in PubChem BioAssay (NCATS).
Where “and” joins values, the source holds several entries; their conditions need not be identical. Equal values may be shown once. Inconclusive results are not listed. Calls of active or inactive are those of the source. Unless noted, the call rests on the fitted dose curve; in most records, active means well fitted curve in the direction sought with a large enough effect; inconclusive means small, poorly fitted or top-dose-only effect, or another doubt; inactive means no such curve, though single readings can be large; an effect the other way counts as inactive or inconclusive.

How the values were obtained:
[1] = target: Androgen receptor (Homo sapiens) (UniProt P10275); assay: qHTS assay for small molecule antagonists of androgen receptor signaling (AID 588516; active means well fitted curve in the direction sought with a large enough effect in the signal ratio, with a control signal flat, not every such curve was filed as active; the % refers to the signal ratio; further: potency means the concentration at half of the fitted maximal effect)
Chain of Androgen receptor (Homo sapiens) (P10275 whole entry, looked up): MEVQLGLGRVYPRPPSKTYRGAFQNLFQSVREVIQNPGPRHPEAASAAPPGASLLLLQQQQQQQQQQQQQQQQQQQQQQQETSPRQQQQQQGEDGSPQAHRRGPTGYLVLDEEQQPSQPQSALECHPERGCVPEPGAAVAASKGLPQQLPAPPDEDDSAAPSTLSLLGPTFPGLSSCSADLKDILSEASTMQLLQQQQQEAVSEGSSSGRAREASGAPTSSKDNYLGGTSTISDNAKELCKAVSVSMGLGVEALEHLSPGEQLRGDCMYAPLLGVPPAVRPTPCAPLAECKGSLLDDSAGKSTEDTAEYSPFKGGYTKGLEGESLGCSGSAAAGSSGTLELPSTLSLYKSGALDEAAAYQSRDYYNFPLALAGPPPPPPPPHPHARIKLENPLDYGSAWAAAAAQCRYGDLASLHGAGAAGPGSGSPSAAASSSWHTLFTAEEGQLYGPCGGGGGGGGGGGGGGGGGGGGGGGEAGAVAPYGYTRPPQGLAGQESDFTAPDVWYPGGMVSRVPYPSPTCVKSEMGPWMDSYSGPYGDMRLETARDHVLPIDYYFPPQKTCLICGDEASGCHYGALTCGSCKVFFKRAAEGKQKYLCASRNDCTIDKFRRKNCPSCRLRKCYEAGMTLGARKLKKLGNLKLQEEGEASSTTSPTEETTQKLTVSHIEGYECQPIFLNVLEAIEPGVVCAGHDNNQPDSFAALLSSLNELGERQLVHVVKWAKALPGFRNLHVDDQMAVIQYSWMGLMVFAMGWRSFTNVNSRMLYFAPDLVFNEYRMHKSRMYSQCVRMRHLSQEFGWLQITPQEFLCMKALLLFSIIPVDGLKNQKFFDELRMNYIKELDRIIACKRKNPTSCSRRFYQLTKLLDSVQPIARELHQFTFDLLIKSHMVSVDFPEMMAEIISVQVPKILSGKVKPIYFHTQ
In short: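 Antagonist mode: inhibition of R1881-stimulated (10 nM final) bla reporter in GeneBLAzer AR HEK 293 cells, 16 h at 37C, compounds titrated. IC50 and efficacy from Hill-equation fits of 405/460–530 nm FRET ratios.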

[2] = target: Peroxisome proliferator-activated receptor gamma (Homo sapiens) (UniProt P37231); assay: qHTS assay for small molecule agonists of peroxisome proliferator-activated receptor gamma signaling (AID 588536; active means well fitted curve in the direction sought with a large enough effect in the signal ratio, with a control signal flat, not every such curve was filed as active; the % refers to the signal ratio;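 further: 0% = DMSO basal wells and 100% = rosiglitazone at 2 µM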)
Chain of Peroxisome proliferator-activated receptor gamma (Homo sapiens) (P37231 whole entry, looked up): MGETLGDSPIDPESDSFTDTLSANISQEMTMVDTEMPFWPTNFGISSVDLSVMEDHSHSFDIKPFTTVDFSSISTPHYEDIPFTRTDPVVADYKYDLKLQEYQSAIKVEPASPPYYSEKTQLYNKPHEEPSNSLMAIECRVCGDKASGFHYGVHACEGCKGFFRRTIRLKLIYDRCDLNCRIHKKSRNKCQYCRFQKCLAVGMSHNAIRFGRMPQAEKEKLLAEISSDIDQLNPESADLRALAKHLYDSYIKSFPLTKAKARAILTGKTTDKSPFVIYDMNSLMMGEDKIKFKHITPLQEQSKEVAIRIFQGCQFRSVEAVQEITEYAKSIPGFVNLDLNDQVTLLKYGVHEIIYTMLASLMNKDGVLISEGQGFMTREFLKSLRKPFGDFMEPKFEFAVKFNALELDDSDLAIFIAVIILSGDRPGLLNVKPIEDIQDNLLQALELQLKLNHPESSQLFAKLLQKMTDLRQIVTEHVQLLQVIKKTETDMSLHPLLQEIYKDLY
In short: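 This is an agonist-mode beta-lactamase reporter assay in HEK293 PPAR-gamma-UAS-bla cells with 1% charcoal/dextran FBS. Compound titrations ran 16 h at 37 C before CCF4 detection. EC50 and efficacy are Hill fits scaled to 2 uM rosiglitazone (100%) and DMSO basal.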

[3] = target: Peroxisome proliferator-activated receptor gamma (Homo sapiens) (UniProt P37231); assay: qHTS assay for small molecule antagonists of peroxisome proliferator-activated receptor gamma signaling (AID 588537; active means well fitted inhibition curve with a large enough effect in the signal ratio, with a control signal flat, not every such curve was filed as active; the % refers to the signal ratio;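 further: reporter cells co-stimulated with 50 nM rosiglitazone agonist during compound treatment; % of control where 0% means no effect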)
In short: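 Antagonist-mode β-lactamase reporter screen run as a titration series. HEK293 PPARγ-UAS-bla cells are stimulated with rosiglitazone (50 nM final) for 16 h, then CCF4 is read at 460/530 nm. Data are scaled between DMSO and rosiglitazone and fitted to the Hill equation.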

[4] = qHTS assay for small molecule agonists of retinoid X receptor alpha signaling (AID 588544; calls by dose curve;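 on activation: 0% = DMSO basal wells and 100% = reference agonist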); details: HEK293T RXRa-UAS-bla, beta-lactamase reporter, 18 h; 530 nm emission
[5] = target: Retinoic acid receptor RXR-alpha (Homo sapiens) (UniProt P19793); assay: as above
Chain of Retinoic acid receptor RXR-alpha (Homo sapiens) (P19793 whole entry, looked up): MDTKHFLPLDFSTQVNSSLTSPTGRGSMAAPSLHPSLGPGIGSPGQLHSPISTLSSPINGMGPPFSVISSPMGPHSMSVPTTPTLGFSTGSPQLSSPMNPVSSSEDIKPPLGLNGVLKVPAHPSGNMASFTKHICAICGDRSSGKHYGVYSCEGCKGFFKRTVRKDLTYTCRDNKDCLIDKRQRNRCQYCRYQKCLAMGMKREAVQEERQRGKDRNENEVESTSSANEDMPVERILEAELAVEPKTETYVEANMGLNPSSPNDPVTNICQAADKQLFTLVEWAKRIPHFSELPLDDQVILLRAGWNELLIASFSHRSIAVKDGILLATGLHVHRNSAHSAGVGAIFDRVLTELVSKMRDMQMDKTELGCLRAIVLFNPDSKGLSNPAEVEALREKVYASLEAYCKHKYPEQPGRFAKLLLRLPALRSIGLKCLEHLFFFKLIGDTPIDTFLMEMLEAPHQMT

[6] = target: Thyroid hormone receptor beta (Homo sapiens) (UniProt P10828); assay: qHTS assay for small molecule agonists of thyroid hormone receptor beta signaling (AID 588545; calls by dose curve)
Chain of Thyroid hormone receptor beta (Homo sapiens) (P10828 whole entry, looked up): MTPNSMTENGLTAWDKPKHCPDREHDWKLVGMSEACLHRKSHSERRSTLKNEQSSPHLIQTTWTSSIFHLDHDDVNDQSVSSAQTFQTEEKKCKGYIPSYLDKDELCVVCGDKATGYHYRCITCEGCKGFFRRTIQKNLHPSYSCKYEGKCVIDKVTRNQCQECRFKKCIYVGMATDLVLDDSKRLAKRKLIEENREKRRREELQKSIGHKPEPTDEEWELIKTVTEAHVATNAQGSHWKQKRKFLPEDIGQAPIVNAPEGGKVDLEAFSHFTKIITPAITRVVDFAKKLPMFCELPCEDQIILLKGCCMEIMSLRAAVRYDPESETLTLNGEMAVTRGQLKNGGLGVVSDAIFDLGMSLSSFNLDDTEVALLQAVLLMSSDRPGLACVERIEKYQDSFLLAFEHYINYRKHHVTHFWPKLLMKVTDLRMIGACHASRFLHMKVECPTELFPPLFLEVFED
In short: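 Agonist activity was read as beta-lactamase CCF4 fluorescence (405 ex, 460/530 em), scaled between DMSO (0%) and 10 nM T3 (100%), then Hill-fitted for EC50 and efficacy. HEK 293 TR-UAS-bla cells in 2% charcoal/dextran FBS medium were exposed 18 h at 37 C.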

[7] = qHTS assay for small molecule antagonists of retinoid X receptor alpha signaling (AID 588546; active means well fitted inhibition curve with a large enough effect in the signal ratio, with a control signal flat, not every such curve was filed as active; the % refers to the signal ratio;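 further: cells stimulated with 9-cis-retinoic acid as agonist; on the % scale 0 is the no-effect control and ±100 the full control effect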); details: HEK293T RXRa-UAS-bla, beta-lactamase ratio, antagonist mode; measured here: W530 green channel, cytotoxicity proxy
In short: (§1)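 Beta-lactamase reporter inhibition, read as CCF4 fluorescence ratio (ex 405, em 460/530 nm) after 2 h at RT. HEK293T UAS-bla cells, 2500/well, were stimulated with 9-cis-RA at 500 or 100 nM final alongside test compound for 18 h at 37 C.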

[8] = target: Retinoic acid receptor RXR-alpha (Homo sapiens) (UniProt P19793); assay: as above; details: HEK293T RXRa-UAS-bla, beta-lactamase ratio, antagonist mode
In short: as §1

[9] = target: Thyroid hormone receptor beta (Homo sapiens) (UniProt P10828); assay: qHTS assay for small molecule antagonists of thyroid hormone receptor beta signaling (AID 588547; active means well fitted inhibition curve with a large enough effect in the signal ratio, with a control signal flat, not every such curve was filed as active; the % refers to the signal ratio;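 further: cells stimulated with 0.4 nM T3 agonist during compound exposure; on the % scale 0 is the no-effect control and ±100 the full control effect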); details: TR-UAS-bla HEK293, beta-lactamase ratio, antagonist mode, 18 h
In short: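 Inhibition of T3-driven (0.4nM final) beta-lactamase reporter activity was measured over 0.59 nM to 92 uM compound after 18 h at 37 C. The cells were GripTite HEK293 TR-UAS-bla in charcoal/dextran-stripped serum, with CCF4 ratio read-out and IC50 from Hill fits.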

[10] = qHTS assay for small molecule activators of the p53 signaling pathway (AID 651743; active means well fitted activation curve with a large enough effect in the signal ratio, not every such curve was filed as active; the % refers to the signal ratio; further: % of control where 0% means no effect); details: HCT-116 p53RE-bla, beta-lactamase FRET ratio, 16 h; activation: stronger effect = higher value
In short: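 After 16 hours compound treatment at 37 C, HCT-116 cells stably expressing p53RE-driven beta-lactamase were loaded with LiveBLAzer B/G FRET substrate for 2 hours at room temperature. Fluorescence intensity served as the p53 activation read-out.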

[11] = qHTS assay for small molecule activators of the nuclear factor-kappa B (NF-kB) signaling pathway (AID 651749; active means well fitted activation curve with a large enough effect in the signal ratio; the % refers to the signal ratio; further: % of control where 0% means no effect); details: NF-kB-bla ME-180 cells, beta-lactamase FRET ratio, 16 h; activation: stronger effect = higher value
In short: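 Activation measured after 16 hr compound treatment at 37C, 5% CO2, of 2,000 ME-180 cells/well stably expressing an NF-kB response element–driven beta-lactamase reporter, via FRET-disruption fluorescence.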

[12] = qHTS assay for small molecule disruptors of the mitochondrial membrane potential - 1 hr assay (AID 651754; calls by dose curve; further: potency means the concentration at half of the fitted maximal effect; nearly all actives have a fitted effect of over 35% in size)
In short: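 Mitochondrial potential in living HepG2 cells after 1 hr compound treatment at 37C was read with Mito-MPS dye added for a further 30 min. Red aggregate and green monomer fluorescence were measured; loss of potential leaves dye as cytoplasmic monomers.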

[13] = qHTS assay for small molecule disruptors of the mitochondrial membrane potential - 5 hr assay (AID 651755; calls by dose curve; further: potency means the concentration at half of the fitted maximal effect; nearly all actives have a fitted effect of over 40% in size)
In short: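 Membrane-potential dye readout: red aggregate (540 ex/590 em) versus green monomer (490 ex/535 em) fluorescence after 30 min dye loading, following 5 hr compound exposure at 37C of overnight-plated HepG2 cells.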

[14] = qHTS assay for environmental chemicals that activate the Aryl hydrocarbon Receptor (AhR) signaling pathway (AID 651777); details: 1A2-DRE human hepatoma cells, luciferase, 24 h; activation: stronger effect = higher value; further: % of control where 0% means no effect; nearly all actives have a fitted effect of over 15% in size
In short: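 Concentration–response screening used 1,200 1A2-DRE cells per well, 24 hr compound exposure (37 C, 5% CO2), and One-Glo luminescence as the AhR-driven CYP1A2 reporter signal.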

[15] = target: Peroxisome proliferator-activated receptor alpha (Homo sapiens) (UniProt Q07869); assay: qHTS assay for small molecule agonists of the peroxisome proliferator-activated receptor alpha (PPARalpha) signaling pathway (AID 651778); details: PathHunter PPARalpha complementation, chemiluminescence, 6 h; stronger effect = higher value; further: % of control where 0% means no effect
Chain of Peroxisome proliferator-activated receptor alpha (Homo sapiens) (Q07869 whole entry, looked up): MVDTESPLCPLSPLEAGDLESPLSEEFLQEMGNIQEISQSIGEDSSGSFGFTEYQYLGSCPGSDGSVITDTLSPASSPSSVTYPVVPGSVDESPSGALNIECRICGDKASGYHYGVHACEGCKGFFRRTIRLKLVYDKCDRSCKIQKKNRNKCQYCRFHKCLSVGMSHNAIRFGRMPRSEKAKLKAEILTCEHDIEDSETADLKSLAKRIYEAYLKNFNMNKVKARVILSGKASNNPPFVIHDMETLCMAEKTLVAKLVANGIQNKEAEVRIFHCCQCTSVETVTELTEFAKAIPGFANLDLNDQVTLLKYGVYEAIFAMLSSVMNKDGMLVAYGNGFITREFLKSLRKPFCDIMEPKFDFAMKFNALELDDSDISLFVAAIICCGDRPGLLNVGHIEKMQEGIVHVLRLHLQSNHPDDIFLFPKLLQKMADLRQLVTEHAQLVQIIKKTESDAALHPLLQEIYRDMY
In short: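 Chemiluminescence from complemented enzyme reported PPARalpha activation in cells after 6 hr of compound treatment at 37 C. The detection reagent was incubated for 60 min at room temperature, and compounds were scored as agonists.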

[16] = target: Nuclear receptor ROR-gamma (Homo sapiens) (UniProt P51449); assay: qHTS assay for small molecule antagonists of the retinoid-related orphan receptor gamma (ROR-gamma) signaling pathway (AID 651802); further: potency means the concentration at half of the fitted maximal effect; nearly all actives have a fitted effect of over 60% in size
Chain of Nuclear receptor ROR-gamma (Homo sapiens) (P51449 whole entry, looked up): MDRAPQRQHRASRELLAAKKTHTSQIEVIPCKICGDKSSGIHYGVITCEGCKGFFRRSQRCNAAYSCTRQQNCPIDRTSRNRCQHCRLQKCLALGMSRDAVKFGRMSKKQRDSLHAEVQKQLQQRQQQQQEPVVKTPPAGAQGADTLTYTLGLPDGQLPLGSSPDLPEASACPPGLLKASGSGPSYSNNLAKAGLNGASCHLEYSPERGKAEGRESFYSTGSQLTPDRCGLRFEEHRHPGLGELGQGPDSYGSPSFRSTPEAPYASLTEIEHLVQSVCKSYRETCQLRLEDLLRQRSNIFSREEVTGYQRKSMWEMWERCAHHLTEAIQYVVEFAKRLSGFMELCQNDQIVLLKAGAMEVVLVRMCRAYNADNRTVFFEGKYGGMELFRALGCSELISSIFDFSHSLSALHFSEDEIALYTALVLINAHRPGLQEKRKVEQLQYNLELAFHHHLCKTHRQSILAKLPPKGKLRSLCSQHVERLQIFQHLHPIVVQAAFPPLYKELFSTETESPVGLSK
In short: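 Luminescence (One-Glo, 30 min RT) measured 16 h after compound addition and doxycycline induction at 37C. Reporter: RORE-luciferase under TET-inducible ROR-gamma in CHO cells.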

[17] = qHTS assay for small molecule agonists of the antioxidant response element (ARE) signaling pathway measured by Nrf2-dependant transcriptional activity (AID 720636; active means well fitted curve in the direction sought with a large enough effect in the repeat runs; an effect the other way counts as inactive or inconclusive;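 further: HepG2 cells with an ARE-driven luciferase reporter; % of control where 0% means no effect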)
In short: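 Attachment 6 hr at 37 C, then compound versus DMSO vehicle for 16 hr in ARE-luc HepG2 cells (1% dialyzed FBS); luminescence recorded 30 min after ONE-Glo addition at room temperature.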

[18] = qHTS assay for small molecule agonists of the antioxidant response element (ARE) signaling pathway measured by Nrf2-dependant transcriptional activity - cell viability counter screen (AID 720653; active means well fitted curve in the direction sought with a large enough effect in the repeat runs; an effect the other way counts as inactive or inconclusive; further: on the % scale 0 is the no-effect control and ±100 the full control effect); details: ARE-bla HepG2 viability, CellTiter-Glo ATP luminescence, 16 h; stronger effect = lower value
In short: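 Cytotoxicity counter screen: intracellular ATP quantified by CellTiter-Glo luminescence in the same ARE-bla HepG2 plates, after 16 h compound exposure and a 2 h beta-lactamase substrate step.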

[19] = qHTS assay for cell viability of HEK293 cells (AID 743288); details: ATP luminescence (CellTiter-Glo), 18 h; max response: stronger effect = lower value; further: on the % scale 0 is the no-effect control and ±100 the full control effect; nearly all actives have a fitted effect of over 50% in size
In short: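 Readout is luciferase-coupled ATP content (CellTiter-Glo luminescence, 30 min room temperature) as a measure of metabolically competent cells. Parental HEK293 cells were plated 5 h or more before compound addition, then treated 18 h at 37 C.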

[20] = qHTS assay for cell viability of the p53RE-bla HCT-116 cell line (AID 743292); further: on the % scale 0 is the no-effect control and ±100 the full control effect; nearly all actives have a fitted effect of over 55% in size
In short: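 Compound-exposed HCT-116 (p53RE-bla) cells, 4,000 per well, were kept 16 h at 37 C following a 5 h preincubation. Cell number was estimated from total ATP by CellTiter-Glo luminescence read after 30 min at room temperature.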

[21] = target: Catechol O-methyltransferase (Homo sapiens) (UniProt P21964); assay: Confirmatory Screen for Target Class Profiling of Small Molecule Inhibitors of Methyltransferases (AID 1745852; calls by dose curve; further: potency means the concentration at half of the fitted maximal effect); details: MTase-Glo luminescence, SAH detection, recombinant enzyme; measured here: COMT max response; stronger effect = lower value
Chain of Catechol O-methyltransferase (Homo sapiens) (P21964 whole entry, looked up): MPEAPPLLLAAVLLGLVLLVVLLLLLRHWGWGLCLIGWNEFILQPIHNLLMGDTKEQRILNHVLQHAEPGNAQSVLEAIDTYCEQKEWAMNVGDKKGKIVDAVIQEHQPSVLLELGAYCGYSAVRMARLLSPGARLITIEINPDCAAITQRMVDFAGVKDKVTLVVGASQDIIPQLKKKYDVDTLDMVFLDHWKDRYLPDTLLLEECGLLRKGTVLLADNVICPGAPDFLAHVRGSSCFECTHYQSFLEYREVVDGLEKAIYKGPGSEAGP

[22] = target: Guanidinoacetate N-methyltransferase (Homo sapiens) (UniProt Q14353); assay: as above; details: MTase-Glo luminescence, SAH detection, recombinant enzyme; activity change, negative = inhibition: at 85.7 µM (top of the series) unless noted
[23] = target: Nicotinamide N-methyltransferase (Homo sapiens) (UniProt P40261); assay: as above; details: MTase-Glo luminescence, SAH detection, recombinant enzyme; measured here: NNMT max response; stronger effect = lower value
Chain of Nicotinamide N-methyltransferase (Homo sapiens) (P40261 whole entry, looked up): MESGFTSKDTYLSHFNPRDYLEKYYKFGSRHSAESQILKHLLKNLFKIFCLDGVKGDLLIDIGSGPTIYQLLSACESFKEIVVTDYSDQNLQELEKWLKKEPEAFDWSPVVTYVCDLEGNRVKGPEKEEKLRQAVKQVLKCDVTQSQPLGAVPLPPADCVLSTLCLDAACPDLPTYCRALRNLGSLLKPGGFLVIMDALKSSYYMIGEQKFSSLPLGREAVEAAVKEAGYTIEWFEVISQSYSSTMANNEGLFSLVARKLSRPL

[24] = target: Phenylethanolamine N-methyltransferase (Homo sapiens) (UniProt P11086); assay: as above; details: MTase-Glo luminescence, SAH detection, recombinant enzyme; measured here: PNMT max response; stronger effect = lower value
Chain of Phenylethanolamine N-methyltransferase (Homo sapiens) (P11086 whole entry, looked up): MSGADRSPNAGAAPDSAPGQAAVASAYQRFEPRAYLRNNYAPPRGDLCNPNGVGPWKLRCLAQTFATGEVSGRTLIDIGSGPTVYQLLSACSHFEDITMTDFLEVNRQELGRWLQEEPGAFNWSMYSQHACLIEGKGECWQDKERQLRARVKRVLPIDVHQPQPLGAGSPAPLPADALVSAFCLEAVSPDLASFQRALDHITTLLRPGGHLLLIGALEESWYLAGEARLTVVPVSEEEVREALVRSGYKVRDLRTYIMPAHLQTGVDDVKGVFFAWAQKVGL

[25] = target: Glutathione peroxidase 1 (Homo sapiens) (UniProt P07203); assay: Primary qHTS Assay for Inhibitors of Recombinant Selenoprotein Glutathione Peroxidase 1 (GPX1) (AID 1845191); further: on the % scale 0 is the no-effect control and ±100 the full control effect; nearly all actives have a fitted effect of over 65% in size
Chain of Glutathione peroxidase 1 (Homo sapiens) (P07203 whole entry, looked up): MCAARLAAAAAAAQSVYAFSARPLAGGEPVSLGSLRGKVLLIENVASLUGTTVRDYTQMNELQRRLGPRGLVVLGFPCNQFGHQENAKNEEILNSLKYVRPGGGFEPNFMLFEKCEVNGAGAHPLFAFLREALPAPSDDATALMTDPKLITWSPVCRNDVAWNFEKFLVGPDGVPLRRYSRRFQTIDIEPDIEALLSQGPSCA
In short: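 NADPH consumption tracked by fluorescence at 340/450 nm between t=0 and t=15 min, room temperature. Final mix: 10 nM GPX1, 100 nM glutathione reductase, 1 mM GSH, 0.5 mM NADPH, 0.5 mM cumene hydroperoxide, 0.01% BSA; 30 min compound–enzyme preincubation.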

[26] = target: Nuclear receptor subfamily 1 group I member 2 (Rattus norvegicus) (UniProt Q9R1A7); assay: qHTS assay for small molecule activators of the rat pregnane X receptor (rPXR) signaling pathway (AID 651751; call rule not given here; further: 0% is about no effect); details: rPXR reporter cells, luciferase (One-Glo), 24 h
Chain of Nuclear receptor subfamily 1 group I member 2 (Rattus norvegicus) (Q9R1A7 whole entry, looked up): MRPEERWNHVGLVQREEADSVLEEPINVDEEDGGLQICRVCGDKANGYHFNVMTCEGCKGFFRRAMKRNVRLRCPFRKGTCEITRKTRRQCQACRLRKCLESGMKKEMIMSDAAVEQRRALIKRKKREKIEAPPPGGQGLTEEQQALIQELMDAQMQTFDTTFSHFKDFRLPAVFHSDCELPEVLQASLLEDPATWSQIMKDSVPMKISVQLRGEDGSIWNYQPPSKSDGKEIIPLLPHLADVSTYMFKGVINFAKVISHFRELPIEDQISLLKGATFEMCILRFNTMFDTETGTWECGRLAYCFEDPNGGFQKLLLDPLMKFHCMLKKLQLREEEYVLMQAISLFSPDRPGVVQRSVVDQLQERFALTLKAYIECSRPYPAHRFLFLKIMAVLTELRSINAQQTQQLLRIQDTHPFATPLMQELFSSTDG

Structure (SMILES): C[C@H]1CCCC(=O)CCC/C=C/c2cc(O)cc(O)c2C(=O)O1
- Potency [1]: 44.7 µM (active)
- outcome [2]: inactive
- Potency [3]: inactive
- max response [4]: -13.4% and 26.9%
- Potency [5]: inactive
- outcome [6]: inactive
- max response [7]: 17.7%
- max response [8]: -20.8% (inactive)
- activity change % (negative = inhibition) [9]: -19.1% (inactive) and -18.2% (inactive)
- activation [10]: 20.6% (inactive)
- activation [11]: -2.55% (inactive) and -2.52% (inactive) and -4.61% (inactive)
- Potency [12]: 37.6 µM (active)
- Potency [13]: 33.5 µM (active) and 37.6 µM (active)
- activation [14]: -5.88% (inactive) and -4.48% (inactive) and -7.69% (inactive)
- max response [15]: -0.403% (inactive) and -3.88% (inactive) and -0.278% (inactive)
- Potency [16]: 42.2 µM (active)
- outcome [17]: inactive
- max response [18]: -27% (inactive) and -18.5% (inactive)
- max response [19]: -26.5% (inactive) and -8.31% (inactive) and -15% (inactive)
- Potency [20]: inactive
- activity [21]: -93%
- Potency [22]: 17.1 µM (active)
- activity [23]: -84.9%
- activity [24]: -95%
- Potency [25]: inactive
- max response [26]: -12.4% (inactive) and -5.06% (inactive) and -7.58% (inactive)
